Data from ChEMBL document CHEMBL2218924, “A broad activity screen in support of a chemogenomic map for kinase signalling research and drug discovery” (Biochem J, 2013).

Target: Protein-tyrosine kinase 2-beta (Homo sapiens) (UniProt Q14289)
Conditions: at 1 µM

Chain of Protein-tyrosine kinase 2-beta (Homo sapiens) (Q14289 whole entry, looked up): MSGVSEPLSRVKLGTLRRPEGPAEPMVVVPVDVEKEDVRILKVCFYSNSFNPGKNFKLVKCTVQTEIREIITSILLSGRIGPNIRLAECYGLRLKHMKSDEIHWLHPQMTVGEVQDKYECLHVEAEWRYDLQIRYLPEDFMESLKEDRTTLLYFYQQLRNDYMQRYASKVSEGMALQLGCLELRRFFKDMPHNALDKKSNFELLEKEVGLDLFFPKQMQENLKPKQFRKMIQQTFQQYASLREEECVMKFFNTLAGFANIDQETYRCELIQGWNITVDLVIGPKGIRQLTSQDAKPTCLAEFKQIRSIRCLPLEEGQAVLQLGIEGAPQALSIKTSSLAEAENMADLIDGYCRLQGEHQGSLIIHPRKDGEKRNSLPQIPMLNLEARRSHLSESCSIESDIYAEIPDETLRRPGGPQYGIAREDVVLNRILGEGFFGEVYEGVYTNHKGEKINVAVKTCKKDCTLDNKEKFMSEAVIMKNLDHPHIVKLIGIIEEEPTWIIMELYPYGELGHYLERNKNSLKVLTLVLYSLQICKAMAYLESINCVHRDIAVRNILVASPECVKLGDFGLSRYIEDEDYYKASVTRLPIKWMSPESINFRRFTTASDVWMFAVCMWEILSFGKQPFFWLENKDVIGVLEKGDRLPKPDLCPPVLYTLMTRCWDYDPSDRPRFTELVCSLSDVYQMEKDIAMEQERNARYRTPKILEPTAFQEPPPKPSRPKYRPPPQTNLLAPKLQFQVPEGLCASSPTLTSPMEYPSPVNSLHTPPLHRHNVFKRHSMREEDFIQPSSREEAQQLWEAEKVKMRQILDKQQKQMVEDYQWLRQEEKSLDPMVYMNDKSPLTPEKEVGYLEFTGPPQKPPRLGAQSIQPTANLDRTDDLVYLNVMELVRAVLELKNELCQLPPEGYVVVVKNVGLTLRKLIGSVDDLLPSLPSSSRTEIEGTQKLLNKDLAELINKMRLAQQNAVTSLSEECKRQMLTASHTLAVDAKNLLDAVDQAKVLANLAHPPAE

Structure (SMILES) | residual activity
Oc1cccc(-c2nc(N3CCOCC3)c3oc4ncccc4c3n2)c1 | 142%
c1ccc(-c2cnc(Nc3ccc(OCCN4CCCC4)cc3)s2)cc1 | 105%
NCCNc1ncc(C(N)=O)c(Nc2cccc(C(F)(F)F)c2)n1 | 27%
O=C(c1cc2cc(O)ccc2[nH]1)c1cc2cc(O)ccc2[nH]1 | 68%
Cn1c2ccccc2c2c3c(c4c5ccccc5n(CCC#N)c4c21)CNC3=O | 4%
O=C(Nc1nc2ccccc2n1CCN1CCOCC1)c1cccc([N+](=O)[O-])c1 | 114%
N#C/C(=C\c1ccc(O)c(O)c1)C(=O)NCc1ccccc1 | 146%
COc1cc2c(cc1OC)-c1n[nH]c(Nc3cccc(F)c3)c1C2 | 79%
O=C(Nc1ccc(Cl)cc1)c1ccccc1NCc1ccncc1 | 128%
O=c1cc(N2CCOCC2)oc2c(-c3ccccc3)cccc12 | 127%
COc1ccc(CNC(=O)Nc2ncc([N+](=O)[O-])s2)cc1 | 72%
O=C1NC(=O)C(c2cn(CCCO)c3ncccc23)=C1c1cnccn1 | 100%
CCCCc1c(-c2ccc(OC)cc2)[nH]c2nccnc12 | 54%
Nc1nc(Nc2ccc(S(N)(=O)=O)cc2)nn1C(=O)c1c(F)cccc1F | 55%
CCN(CC)CCNC(=O)c1c(C)[nH]c(/C=C2\C(=O)Nc3ccc(Cl)cc32)c1C | 15%
O=C1NC(=O)C(c2c[nH]c3ccccc23)=C1c1c[nH]c2ccccc12 | 97%
COc1ccc2c(c1)c(C1=C(c3c[nH]c4ccccc34)C(=O)NC1=O)cn2CCCN(C)C | 116%
O=C1NC(=O)C(c2cn(CCCn3ccnc3)c3ccccc23)=C1Nc1ccccc1 | 121%
COc1cc2nccc(Oc3ccc(NC(=O)Nc4cc(C)on4)c(Cl)c3)c2cc1OC | 34%
